From PubChem BioAssay AID1159580 (chemical genetic matrix, 2015)
In all, about 5,500 compounds went through this assay and about 2,000 (36%) were called active. Roughly 18% stayed inconclusive and do not appear here. No stated cut-off is given here; in the data, active means normalized growth mostly below about 0.91 (no sharp cut-off); inconclusive means no clear call, values can overlap the other calls; inactive means mostly above about 0.92. The list shows a part of the results.

Experiment: chemical genetic growth profiling, strain panel (AID 1159580);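 further: tested at 20 µM; growth read once vehicle control cultures reached saturation at 30 °C; 1 = growth at the plate median or of vehicle wells; lower values mean less growth of the strain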
Conditions: growth OD

Measured: normalized growth

CC(=O)N(O)CCCCCNC(=O)CCC(=O)N(O)CCCCCNC(=O)CCC(=O)N(O)CCCCCN
active: S. cerevisiae deletion strains, locus YNL209W, strain ssb2, hits give low values 0.917 | S. cerevisiae deletion strains, locus YOR106W, strain vam3, hits give low values 0.844
inactive: S. cerevisiae deletion strains, locus YJR066W, strain TOR1, hits give low values 0.95 | S. cerevisiae deletion strains, locus YJR075W, strain HOC1, hits give low values 1.01 | S. cerevisiae deletion strains, locus YKL009W, strain mrt4, hits give low values 1.01 | S. cerevisiae deletion strains, locus YKL068W, hits give low values 1.05 | S. cerevisiae deletion strains, locus YKL085W, strain MDH1 (second series), hits give low values 1.02 | S. cerevisiae deletion strains, locus YKL085W, strain MDH1, hits give low values 1.02 | S. cerevisiae deletion strains, locus YKL160W, strain elf1, hits give low values 0.998 | S. cerevisiae deletion strains, locus YKL190W, strain CNB1, hits give low values 1.01 | S. cerevisiae deletion strains, locus YKR001C, strain vps1, hits give low values 0.966 | S. cerevisiae deletion strains, locus YKR026C, strain gcn3, hits give low values 1.03 | S. cerevisiae deletion strains, locus YKR091W, strain srl3, hits give low values 1.01 | S. cerevisiae deletion strains, locus YLL001W, strain dnm1, hits give low values 0.991 | S. cerevisiae deletion strains, locus YLL026W, hits give low values 0.997 | S. cerevisiae deletion strains, locus YLL041C, strain sdh2, hits give low values 1 | S. cerevisiae deletion strains, locus YLR027C, strain aat2, hits give low values 1 | S. cerevisiae deletion strains, locus YLR039C, strain RIC1, hits give low values 0.997 | S. cerevisiae deletion strains, locus YLR058C, strain SHM2, hits give low values 1.01 | S. cerevisiae deletion strains, locus YLR102C, strain apc9, hits give low values 1.03 | S. cerevisiae deletion strains, locus YLR113W, strain HOG1, hits give low values 1.14 | S. cerevisiae deletion strains, locus YLR221C, strain rsa3, hits give low values 1.04 | S. cerevisiae deletion strains, locus YLR258W, strain gsy2, hits give low values 1.02 | S. cerevisiae deletion strains, locus YLR262C, strain YPT6 (second series), hits give low values 0.995 | S. cerevisiae deletion strains, locus YLR262C, strain YPT6, hits give low values 1.08 | S. cerevisiae deletion strains, locus YLR268W, strain sec22, hits give low values 0.981 | S. cerevisiae deletion strains, locus YLR320W, strain mms22, hits give low values 1.07 | S. cerevisiae deletion strains, locus YLR330W, strain CHS5, hits give low values 1.01 | S. cerevisiae deletion strains, locus YLR342W, strain FKS1 (second series), hits give low values 0.854 | S. cerevisiae deletion strains, locus YLR342W, strain FKS1, hits give low values 0.958 | S. cerevisiae deletion strains, locus YLR357W, strain rsc2, hits give low values 0.882 | S. cerevisiae deletion strains, locus YLR370C, strain arc18, hits give low values 1 | S. cerevisiae deletion strains, locus YLR371W, strain rom2, hits give low values 1.02 | S. cerevisiae deletion strains, locus YLR384C, strain iki3, hits give low values 0.991 | S. cerevisiae deletion strains, locus YLR418C, strain cdc73, hits give low values 0.864 | S. cerevisiae deletion strains, locus YML016C, strain PPZ1, hits give low values 1.01 | S. cerevisiae deletion strains, locus YML032C, strain rad52, hits give low values 1.06 | S. cerevisiae deletion strains, locus YML120C, strain ndi1, hits give low values 0.993 | S. cerevisiae deletion strains, locus YML124C, strain tub3, hits give low values 1.03 | S. cerevisiae deletion strains, locus YMR058W, strain fet3, hits give low values 1.02 | S. cerevisiae deletion strains, locus YMR078C, strain ctf18, hits give low values 1.04 | S. cerevisiae deletion strains, locus YMR125W, strain sto1, hits give low values 1.06 | S. cerevisiae deletion strains, locus YMR129W, hits give low values 1.01 | S. cerevisiae deletion strains, locus YMR205C, strain PFK2, hits give low values 1.03 | S. cerevisiae deletion strains, locus YMR223W, strain ubp8, hits give low values 0.998 | S. cerevisiae deletion strains, locus YMR231W, strain pep5, hits give low values 0.983 | S. cerevisiae deletion strains, locus YMR307W, strain GAS1, hits give low values 0.809 | S. cerevisiae deletion strains, locus YNL067W, strain RPL9B, hits give low values 0.999 | S. cerevisiae deletion strains, locus YNL071W, strain lat1, hits give low values 1.04 | S. cerevisiae deletion strains, locus YNL128W, strain TEP1, hits give low values 1.01 | S. cerevisiae deletion strains, locus YNL153C, strain GIM3, hits give low values 0.99 | S. cerevisiae deletion strains, locus YNL183C, strain NPR1, hits give low values 0.995 | S. cerevisiae deletion strains, locus YNL233W, strain BNI4, hits give low values 0.987 | S. cerevisiae deletion strains, locus YNL248C, strain rpa49, hits give low values 1.08 | S. cerevisiae deletion strains, locus YNL250W, strain rad50, hits give low values 1.08 | S. cerevisiae deletion strains, locus YNL271C, strain bni1, hits give low values 0.978 | S. cerevisiae deletion strains, locus YNL298W, strain CLA4, hits give low values 1 | S. cerevisiae deletion strains, locus YNL307C, strain MCK1, hits give low values 1.03 | S. cerevisiae deletion strains, locus YNL322C, strain KRE1 (second series), hits give low values 1.01 | S. cerevisiae deletion strains, locus YNR049C, strain mso1, hits give low values 1.01 | S. cerevisiae deletion strains, locus YNR052C, strain pop2, hits give low values 1.01 | S. cerevisiae deletion strains, locus YOL012C, strain htz1 1.51 | S. cerevisiae deletion strains, locus YOL147C, strain pex11, hits give low values 1.02 | S. cerevisiae deletion strains, locus YOR001W, strain rrp6, hits give low values 0.96 | S. cerevisiae deletion strains, locus YOR061W, strain CKA2, hits give low values 0.996 | S. cerevisiae deletion strains, locus YOR069W, strain VPS5, hits give low values 1.01 | S. cerevisiae deletion strains, locus YOR070C, strain gyp1, hits give low values 1.01 | S. cerevisiae deletion strains, locus YOR080W, strain dia2, hits give low values 0.996 | S. cerevisiae deletion strains, locus YOR083W, strain WHI5, hits give low values 0.958 | S. cerevisiae deletion strains, locus YOR136W, strain idh2, hits give low values 1.03 | S. cerevisiae deletion strains, locus YOR144C, strain elg1, hits give low values 1.02 | S. cerevisiae deletion strains, locus YOR184W, strain ser1, hits give low values 0.999 | S. cerevisiae deletion strains, locus YOR231W, strain MKK1, hits give low values 1.04 | S. cerevisiae deletion strains, locus YOR265W, strain rbl2, hits give low values 1 | S. cerevisiae deletion strains, locus YOR270C, strain vph1, hits give low values 0.964 | S. cerevisiae deletion strains, locus YOR290C, strain snf2, hits give low values 1.02 | S. cerevisiae deletion strains, locus YOR316C, strain cot1, hits give low values 1.04 | S. cerevisiae deletion strains, locus YPL051W, strain arl3, hits give low values 1.07 | S. cerevisiae deletion strains, locus YPL078C, strain atp4, hits give low values 0.985 | S. cerevisiae deletion strains, locus YPL106C, strain sse1, hits give low values 0.953 | S. cerevisiae deletion strains, locus YPL240C, strain hsp82, hits give low values 1.01 | S. cerevisiae deletion strains, locus YPL256C, strain CLN2, hits give low values 1.09 | S. cerevisiae deletion strains, locus YPR119W, strain clb2, hits give low values 1.04 | S. cerevisiae deletion strains, locus YPR141C, strain kar3, hits give low values 1.05 | S. cerevisiae deletion strains, locus YPR163C, strain tif3, hits give low values 1.03 | S. cerevisiae deletion strains, locus YPR167C, strain met16, hits give low values 1.04 | S. cerevisiae deletion strains, strain wtn01, hits give low values 0.998 | S. cerevisiae strains, strain wild type, hits give low values 1.01
